Screening results: PubChem BioAssay, NMMLSC
GSH fluor – GSH bead compound fluorescence profile. GSH beads flow cytometry, compound fluorescence 488/530 nm; stronger effect = higher value. fluorescence (KMESF) at 10 µM. 190,000 tested, 0.25% active. AID 1776; in the data active = fluorescence above about 89;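 note: glutathione beads carrying GST-tagged Bcl family fusion proteins plus one bare bead set; values are compound well signal with DMSO vehicle wells as background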
RGS8-Gao reg – human RGS8-Galphao interaction regulation. P09471. multiplexed bead flow cytometry, RGS8-Galphao binding; actives lie on both sides. response (percent of control binding), % at 10 µM. 220,000 tested, 0.34% active; in the data active = response below about 60% or above about 140%; inactive = in between;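 note: Galphao activated as the GDP aluminium fluoride complex binding bead-coupled RGS8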
RGS7-Gao – regulators of human RGS7-Galphao interaction; Multiplexed bead flow cytometry, RGS7-Galphao binding; actives lie on both sides; 220,000 tested, 0.35% active; binding response (% of control), % at 10 µM; in the data active = binding response below about 49% or above about 150%; inconclusive = no clear call, values can overlap the other calls; inactive = in between;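 note: fluorescent Galphao held in activated GDP-AlF4 state binding bead-coupled RGS7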
Avidin fluor – avidin bead compound fluorescence profile; 220,000 tested, 0.38% active; AID 1775; Avidin beads, compound fluorescence 488/530 nm, flow cytometry; stronger effect = higher value; fluorescence (KMESF) at 10 µM; in the data active = fluorescence above about 47
RGS4-Gao reg – human RGS4-Galphao interaction regulation | 220,000 tested, 0.33% active | binding response (% of control), % at 10 µM | Multiplexed bead flow cytometry, RGS4-Galphao binding; actives lie on both sides | P09471; in the data active = binding response below about 49% or above about 150%; inactive = in between;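 note: fluorescent Galphao activated with aluminum fluoride binding bead-coupled RGS4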
RGS16-Gao HTS – regulators of human RGS16-Galphao interaction; AID 1441; binding response (% of control), % at 10 µM; O15492+P09471; bead-based flow cytometry RGS16-Galphao binding, fluorescence; actives lie on both sides; 220,000 tested, 0.38% active; call rule not given here;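 note: Galphao activated by GDP with aluminum fluoride before binding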
Target sequence (O15492 whole entry, looked up): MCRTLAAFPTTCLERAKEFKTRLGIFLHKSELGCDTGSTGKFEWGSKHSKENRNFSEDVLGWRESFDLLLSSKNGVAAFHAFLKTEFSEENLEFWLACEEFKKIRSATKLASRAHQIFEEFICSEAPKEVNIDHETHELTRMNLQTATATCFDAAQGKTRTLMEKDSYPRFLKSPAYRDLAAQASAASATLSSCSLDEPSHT
Target sequence (P09471 whole entry, looked up): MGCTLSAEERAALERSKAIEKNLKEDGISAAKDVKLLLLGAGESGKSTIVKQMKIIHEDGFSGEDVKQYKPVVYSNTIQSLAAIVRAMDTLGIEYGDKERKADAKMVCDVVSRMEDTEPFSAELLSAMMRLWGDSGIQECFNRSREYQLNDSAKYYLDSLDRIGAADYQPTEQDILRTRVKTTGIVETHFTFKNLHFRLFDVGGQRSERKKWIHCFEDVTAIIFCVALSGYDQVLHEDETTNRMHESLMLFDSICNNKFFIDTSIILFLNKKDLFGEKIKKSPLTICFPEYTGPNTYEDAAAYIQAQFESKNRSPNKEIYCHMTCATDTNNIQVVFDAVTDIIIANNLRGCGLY
* = called active by the depositor; u = inconclusive; x = not tested or not shown; [ ] = dose if it differs, or a comment. Most compounds without a hit are left out; they make up all but 1.2% or so of the library.

SMILES	GSH fluor	RGS8-Gao reg	RGS7-Gao	Avidin fluor	RGS4-Gao reg	RGS16-Gao HTS
Cc1ccc2c(CC(=O)O)coc2c1	24	101.9	106.3	15	102.8	105.5
CCOC(=O)Nc1ccc2c(c1)OCO2	20	102.6	101.5	39	100.7	99.5
Cn1c(=O)c2c(ncn2CC(=O)Nc2ccccc2Sc2ccccc2)n(C)c1=O	15	101.4	101.8	14	105.3	103.8
CC(C)CN1CCC(CNC(=O)CCc2nnc(Cc3c[nH]c4ccccc34)o2)CC1	12	101.2	98.7	13	100.5	100.1
CCc1nnc(NC(=O)CSc2nc(-c3ccccc3)nc3ccccc23)s1	18	100.0	102.6	13	103.2	104.2
O=c1c2ccccc2nc(SCc2cccc(F)c2)n1Cc1ccco1	25	99.8	122.4	72*	107.8	109.0
Cc1ccc(Cl)c(NC(=O)CN2CCNC(=O)C2)c1Cl	14	101.2	u	11	103.2	100.0
O=C(NCCc1ccccc1F)/C(=C/c1cccnc1)NC(=O)c1ccccc1	13	96.2	97.1	6	101.4	78.1
N#Cc1c(-c2ccccc2)ccn(Cc2ccc(Cl)cc2)c1=O	17	98.4	110.8	49*	100.7	99.3
Cn1c(=O)c2c(ncn2CC(=O)Nc2ccccc2N2CCOCC2)n(C)c1=O	26	99.7	122.2	67*	105.6	103.5
CCOC(=O)c1c(NC(=O)N/N=C/c2ccccc2OCC)sc(C(C)=O)c1C	447*	84.8	90.1	5	90.3	27.3
COc1cccc(NC(=O)NC2CCN(Cc3nnnn3Cc3ccc4c(c3)OCO4)CC2)c1	x	108.1	u	8	109.2	110.8
COC(=O)c1ccc(-c2ccc(C(=O)N3CCCN(C)CC3)cc2)cc1	256*	100.7	103.0	6	103.5	109.4
CCOC(=O)c1c(NC(=O)COC)sc(C)c1C	126*	109.1	107.5	6	110.5	109.1
Cc1cc(C)c2c(=O)cc(C(F)(F)F)oc2n1	9	104.3	110.5	11	107.0	106.6
CSc1cccc(NC(=O)CSc2nnc(C)s2)c1	109*	98.1	101.0	6	98.2	93.2
Cn1nc(-c2ccccc2)c(C(O)c2ccc(Cl)cc2)c1Cl (stereo unspecified)	13	99.1	108.2	56*	100.4	103.0
COc1ccc(Cc2nc(-c3ccc(Cl)cc3)no2)cc1	33	102.3	99.2	12	102.0	103.5
COc1ccccc1C1C(C(=O)NCc2ccccc2)=C(C)Nc2ncnn21 (stereo unspecified)	49	99.8	98.0	6	99.6	97.8
CC1=NN(c2ccc(N)cc2)C(=O)C1	223*	74.3	12.4*	0	34.7*	-44.1
Cc1ccc(C(=O)COC(=O)c2ccc3c(c2)C(=O)N(c2cccc4ncccc24)C3=O)cc1	2	98.2	100.5	23	161.8*[activator]	134.2
COc1cccc(-c2nn(-c3ccccc3)cc2CN(C)Cc2c(C)nc3ccccn23)c1	16	94.1	97.4	7	101.9	79.1
CC(C)(C)NC(=O)NC(=O)COC(=O)c1ccco1	261*	103.0	105.8	8	101.7	102.0
O=C(COc1ccc(-c2nnco2)cc1)NC1CCCc2ccccc21 (stereo unspecified)	233*	90.5	84.8	4	82.2	77.7
COc1cccc(OC)c1OCCCCN1CCCC1	15	100.3	106.9	56*	98.1	94.6
COC(=O)c1sccc1NC(=O)CC1C(=O)NCCN1C(=O)Nc1cc(Cl)ccc1OC (stereo unspecified)	x	100.5	u	8	102.9	100.9
CCOC(=O)c1sc(NC(=O)C2CC2)cc1C	24	99.7	99.6	6	99.5	100.3
Cc1ccc(NC(=O)c2ccc(OC(=O)CCN3C(=O)c4ccccc4C3=O)cc2)cc1	10	99.0	105.7	48*	96.3	99.5
CCOc1ccc(NC(=O)CN(C)CC(=O)Nc2ccc(Br)cc2F)cc1OCC	14	103.1	u	13	101.1	100.5
COc1ccccc1NC(=O)Cn1c(=O)n(-c2ccccc2)c(=O)c2oc3ccccc3c21	19	88.6	99.5	3	94.8	59.2
